# Peg3 prom inh = inhibitors of Peg3 promoter. AID 588405. inhibition, % at 20 µM. HeLa PEG-Prom luciferase reporter, luminescence, overnight. 1.7% of 360,000 active;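 active = inhibition of at least 50% at 20 µM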
# HIF-2a inh = inhibitors of HIF-2a. 786-0 RCC cells HIF-2a reporter, luciferase luminescence, overnight. inhibition, % at 18.8 µM. 0.72% of 360,000 active. AID 624352;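 active = inhibition of the luminescence signal of 40% or more relative to plate controls, in a single-dose primary screen at 18.75 µM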
# TWEAK Fn14 block = TWEAK-Fn14 signaling inhibition. 2% of 360,000 active. inhibition, % at 10 µM. TWEAK-stimulated Fn14 reporter cells, luciferase luminescence, 8 h; in the data active = inhibition above about 50%
# MITF TRPM1 inh = MITF TRPM1 promoter inhibition in SK-MEL-5 cells; SK-MEL-5 TRPM1 promoter luciferase, 24 h; inhibition, % at 12.5 µM; 0.83% of 330,000 active;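 active = mean inhibition across replicates of 60% or more, whatever share of single replicates reaches that level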
# TROY NFkB inh = inhibitors of TROY-dependent NF-kB signaling; AID 1347056; 0.98% of 360,000 active; inhibition, % at 10 µM; Q293 LMP1-TROYcd NF-kB luciferase reporter, 4 h;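 active = compounds whose plate-normalised and pattern-corrected inhibition of the luciferase reporter signal at the single screening dose is 50% or more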
# LMP1 NFkB inh = Epstein-Barr LMP1 NF-kappaB reporter inhibition; LMP1-induced NF-kappaB luciferase reporter cells, luminescence; inhibition, % at 12.5 µM; 0.69% of 350,000 active; AID 504558; in the data active = inhibition above about 41%;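 also: 0% = neutral control wells and 100% = reference inhibitor control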
# Active calls of the source: *; . = not tested or not shown. Most compounds without a hit are left out; they make up all but 4% or so of the library.
SMILES,Peg3 prom inh,HIF-2a inh,TWEAK Fn14 block,MITF TRPM1 inh,TROY NFkB inh,LMP1 NFkB inh
COc1cc([N+](=O)[O-])ccc1NC(=O)NNC(=O)c1sccc1C,-29.7,-24.1,-11.0,-12.2,-24.1,-1.9
Cc1[nH]c(=O)[nH]c(=O)c1NC(=O)CSc1ncccc1-c1nc2ccccc2[nH]1,-6.2,-52.3,43.8,2.4,53.6*,15.4
COc1ccc(C2SCCN2C(=O)c2ccc([N+](=O)[O-])cc2)cc1 (stereo not given),20.6,2.8,-15.4,-6.3,-4.0,42.2*
O=C(CCl)NC(Cc1ccccc1)C(=O)OCC(=O)c1ccc(-c2ccccc2)cc1 (stereo not given),-0.7,-4.7,7.9,-6.6,-1.6,-4.2
COc1ccc(CCN(Cc2cccs2)S(=O)(=O)c2ccc(S(=O)(=O)N3CCCCCC3)cc2)cc1OC,15.2,17.4,-3.4,15.3,7.3,5.6
CCC(=O)Nc1cc(SCCO)cc([N+](=O)[O-])c1,11.0,14.9,7.6,-1.1,6.4,-4.3
Cc1ccc(NC(=O)CSc2ncnc3ccccc23)cc1S(=O)(=O)N1CCOCC1,19.0,28.8,70.8*,13.2,53.5*,12.6
CCNc1oc(COc2cccc(C)c2)nc1C#N,-121.3,-118.3,-45.4,-10.2,-49.5,-20.8
O=C(Cc1csc(Nc2nc(=S)[nH]c3ccccc23)n1)NCCCN1CCN(c2ccccc2F)CC1,67.5*,10.9,4.8,66.3*,24.8,-31.1
CCC(=O)Nc1ccc(NCc2cccs2)cc1,-39.6,-61.0,-3.3,-6.1,-27.1,4.7
COC(=O)c1cnc(Nc2nc(C(N)Cc3ccccc3)cs2)nc1C(F)(F)F (stereo not given),52.0*,-15.1,-43.8,.,-8.1,.
CC(=O)c1cccc(NC(=O)c2cccc3c(-c4cccc(C(N)=O)c4)coc23)c1,98.2*,-172.9,83.3*,.,63.8*,.
Oc1nc(Nc2cccc(Cl)c2)sc1/C=C1\C=Nc2ccccc21,-9.6,-107.8,53.3*,-1.7,83.3*,-24.7
O=C(NN1CCOCC1)c1cc(-c2cccs2)nc2ccccc12,5.8,8.2,-4.8,-6.2,-3.2,-0.1
O=C(Nc1ccc(C(=O)O)cc1)/C(=C\c1ccc([N+](=O)[O-])cc1)NC(=O)c1ccc(Br)cc1,8.1,12.5,-15.4,9.1,-6.7,-0.1
CCOC(=O)c1[nH]c(C)c(C(=O)Nc2cc(OC)ccc2OC)c1C,-13.5,-17.5,17.7,6.9,-8.4,19.3
O=C(O)c1ccc(N2C(=O)CSC2=S)cc1,15.1,31.5,68.2*,11.6,37.0,-10.5
COc1cc2c(cc1NC(=O)C(C)OC(=O)c1ccc(S(=O)(=O)Nc3ccccc3Cl)cc1)oc1ccccc12 (stereo not given),-37.6,-87.4,20.3,14.8,0.0,-6.6
O=C(CSC1=NS(=O)(=O)c2ccccc21)Nc1ccccc1,71.1*,-52.4,-14.0,48.6,-27.6,-16.2
Cc1c(CCOC(=O)CC23CC4CC(CC(C4)C2)C3)sc[n+]1CC(=O)c1ccc(Br)cc1,48.8,1.0,-11.2,6.9,-7.7,0.0
O=C(CCN1C(=O)/C(=C/c2ccccc2F)SC1=S)NCCCN1CCOCC1,8.2,-9.6,50.4*,-0.6,6.1,12.6
O=C(CCl)N1c2ccccc2CCc2ccccc21,24.8,12.8,19.9,75.2*,11.6,-8.3
COc1ccc(NC(=O)c2cc3c(s2)CCC(C)C3)cc1S(=O)(=O)N1CCOCC1 (stereo not given),29.3,-49.5,79.0*,37.8,51.3*,20.2
Cc1nc(-c2ccc(C(=O)Nc3cccc(Br)c3)cc2)cs1,-249.8,-267.7,66.0*,-20.6,28.2,-25.1
Brc1ccc2ncnc(NCc3ccco3)c2c1,-40.2,-17.7,41.9,-6.3,16.4,27.0
SMILES,Peg3 prom inh,HIF-2a inh,TWEAK Fn14 block,MITF TRPM1 inh,TROY NFkB inh,LMP1 NFkB inh
O=C(Nc1ccccc1)N1CCNCC1,3.9,19.5,8.2,4.6,90.5*,-2.2
Cc1cc2c(=O)oc(-c3ccc(F)cc3)nc2s1,-45.3,-44.8,52.7*,-0.7,-16.1,0.0
CCCCSc1nc(SCC(=O)NCc2ccco2)c2c3c(sc2n1)COC(C)(CC)C3 (stereo not given),77.2*,12.7,-19.8,2.3,6.7,-2.5
O=C(/C=C/NNC(=O)c1ccccc1)c1ccc([N+](=O)[O-])cc1,47.0,-11.3,-1.8,64.0*,-53.2,17.4
Cc1ccc(/C=N/NC(=O)Cn2nnc(N)n2)o1,-0.7,10.6,87.4*,-4.2,-1.1,-2.4
CC1CCCCC1NC(=O)C1CCN(S(=O)(=O)c2cccc3nonc23)CC1 (stereo not given),2.9,5.0,36.0,-5.0,0.8,3.4
C/C(=N\NC(=O)c1nnn(-c2nonc2N)c1CN(C)c1ccccc1)c1ccccn1,67.6*,18.1,-6.2,24.2,-2.3,14.6
Cc1cc(C)cc(N2C(=O)c3nccnc3C2=O)c1,-0.3,12.0,9.1,-0.1,12.3,6.5
Cc1cc2oc3cc(NCCC4CCCN4C)ccc3c(=O)c2cc1C (stereo not given),83.2*,-259.7,-6.2,8.9,-36.4,-21.2
O=C(Nc1ccc(Br)c(C(F)(F)F)c1)c1ccc(C(F)(F)F)cc1,-47.8,-273.9,63.3*,.,46.7,.
CCCCCc1c(-c2ccc(OC)cc2)ncn1CCc1ccccc1OC,.,-13.8,49.4,.,42.0,.
Cc1ccc(CNC(=O)c2ccc(N3CCC4(CC3)CC(c3ccccc3)=NO4)c([N+](=O)[O-])c2)cc1,1.2,10.1,-3.4,20.5,11.8,77.8*
Cc1ccccc1CNC(=O)/C=C\C(=O)O,-8.1,20.1,1.0,-0.1,74.6*,0.9
Cc1cc(C(=O)CSc2nnc(-c3cccs3)n2Cc2ccccc2)c(C)n1C,1.6,-10.9,11.0,5.3,-16.7,-0.5
CCc1ccc(NC(=O)NCC2CCN(Cc3cccc(Cl)c3)CC2)cc1,35.3,14.8,-0.8,7.9,4.7,0.1
CCn1c(SCC(=O)c2cc(OC)ccc2OC)nnc1C(C)C,3.3,5.2,-8.1,-13.0,-1.4,1.0
CCc1ccc(-c2nn(-c3ccccc3)cc2C2SCC(=O)N2Cc2ccco2)cc1 (stereo not given),15.9,5.1,53.0*,-2.7,1.4,-23.3
Oc1ccc(/C=C/c2ccc3ccccc3n2)cc1,46.5,26.4,92.2*,69.9*,74.0*,47.5*
CCc1ccccc1N(C(=O)c1ccco1)C(C(=O)NC1CCCC1)c1cccnc1 (stereo not given),15.0,15.8,17.5,-1.7,-0.8,-8.7
CN(Cc1ccccc1)C1=CC(=[N+]2CCCC2)CC(C)(C)C1,24.2,7.2,40.8,77.2*,46.2,15.2
C(=C\c1ccc2ccccc2n1)/c1ccccc1,-4.4,-3.0,74.4*,58.2,56.8*,39.8
CCn1c(O)c(/C=N/N=C/c2ccccc2)c2ccc(C3=NNC(=O)CC3)cc21,50.4*,13.7,36.9,1.8,4.5,3.0
COc1ccc(-c2csc(NC(=O)CSc3nc4ccccc4c(=O)[nH]3)n2)cc1,-11.0,-37.8,-36.6,0.7,41.1,-9.0

# Compound activity from PubChem.
